Assay results taken from PubChem BioAssay (NCI).
About 83,000 compounds went through this panel and 20% of them were active in at least one assay; those are over-represented in the sample as a whole.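 The test compound was applied at a single concentration to cells in 96-well plates for 48 hours, and percent growth was recorded.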 Calls of active or inactive are those of the source. Rule for the calls: active = growth percent below 10; inactive = the rest.

How the values were obtained:
Assay in all cases: NCI-60 one-dose screen, 48 h (100 = growth as untreated, 0 = no growth, -100 = all killed)
Conditions in all cases: 10 µM unless noted
EKVX NSCLC = system: EKVX NSCLC
SN12C renal = system: SN12C renal
UO-31 renal = system: UO-31 renal
TK-10 renal = system: TK-10 renal
ACHN renal = system: ACHN renal
CAKI-1 renal = system: CAKI-1 renal
A498 renal = system: A498 renal
CCRF-CEM leukemia = system: CCRF-CEM leukemia
MOLT-4 leukemia = system: MOLT-4 leukemia

Measured: growth

O=C(/C=C/c1ccc2c(c1)OCO2)c1c(O)c2ccccc2oc1=O
inactive: EKVX NSCLC 108% | SN12C renal 106% | UO-31 renal 90.1% | TK-10 renal 113% | ACHN renal 102% | CAKI-1 renal 95% | A498 renal 107% | CCRF-CEM leukemia 103% | MOLT-4 leukemia 77.6%

COc1cc2nccc(Oc3ccc(NC(=O)Nc4cc(C)on4)c(Cl)c3)c2cc1OC
inactive: EKVX NSCLC 37.6% | SN12C renal 11.6% | ACHN renal 13.7% | CCRF-CEM leukemia 22.3%
active: UO-31 renal -15.3% | TK-10 renal -15.8% | CAKI-1 renal 2.09% | A498 renal -35.9% | MOLT-4 leukemia 7.51%

CCN1CCN(Cc2ccc(-c3cc4c(N[C@H](C)c5ccccc5)ncnc4[nH]3)cc2)CC1
active: TK-10 renal 2.14% | ACHN renal 9.72%
inactive: EKVX NSCLC 41.8% | SN12C renal 25% | UO-31 renal 13.5% | CAKI-1 renal 21.7% | A498 renal 25.4% | CCRF-CEM leukemia 25.4% | MOLT-4 leukemia 37.8%

Cn1cc(-c2cnn3c(N)c(Br)c([C@@H]4CCCNC4)nc23)cn1
active: A498 renal -8.93% | MOLT-4 leukemia 7.79%
inactive: EKVX NSCLC 58.7% | SN12C renal 37.6% | UO-31 renal 28% | TK-10 renal 33.4% | ACHN renal 19.8% | CAKI-1 renal 17.3% | CCRF-CEM leukemia 19.9%

S=C(NCc1ccc2c(c1)OCO2)N1CCN(c2ncnc3c2oc2ccccc23)CC1
active: TK-10 renal -3% | MOLT-4 leukemia 5.79%
inactive: EKVX NSCLC 38.8% | SN12C renal 50.8% | UO-31 renal 11.9% | ACHN renal 19.6% | CAKI-1 renal 28% | A498 renal 19.8% | CCRF-CEM leukemia 22.5%

CC#CC(=O)N1CCC[C@H]1c1nc(-c2ccc(C(=O)Nc3ccccn3)cc2)c2c(N)nccn12
inactive: EKVX NSCLC 92.1% | SN12C renal 72.3% | UO-31 renal 79% | TK-10 renal 72.8% | ACHN renal 73.6% | CAKI-1 renal 72.9% | A498 renal 111% | CCRF-CEM leukemia 71.5% | MOLT-4 leukemia 89.4%

CN1CCN(CC(=O)Nc2ccc(-c3nc4ccccc4s3)cc2)CC1
inactive: EKVX NSCLC 83.7% | SN12C renal 77.7% | UO-31 renal 57.5% | TK-10 renal 94.8% | ACHN renal 71.2% | CAKI-1 renal 73.5% | A498 renal 59.5% | CCRF-CEM leukemia 63.7% | MOLT-4 leukemia 78%

CCCS(=O)(=O)Nc1ccc(F)c(C(=O)c2c[nH]c3ncc(-c4ccc(Cl)cc4)cc23)c1F
inactive: EKVX NSCLC 43.1% | SN12C renal 49.6% | UO-31 renal 19.5% | TK-10 renal 23.8% | ACHN renal 24.4% | CAKI-1 renal 12.1% | CCRF-CEM leukemia 26.9% | MOLT-4 leukemia 15.6%
active: A498 renal -1.82%

CCOc1cccc(/C=N/NC(=O)c2ccccc2Nc2ccnc(C(F)(F)F)c2)c1O
inactive: EKVX NSCLC 10.6% | SN12C renal 27.2% | TK-10 renal 23.5%
active: UO-31 renal -15.1% | ACHN renal 5.76% | CAKI-1 renal 4.57% | A498 renal -10.8% | CCRF-CEM leukemia -37.3% | MOLT-4 leukemia -10.9%

COc1cc2nccc(Oc3ccc(NC(=O)C4(C(=O)Nc5ccc(F)cc5)CC4)cc3)c2cc1OC
active: SN12C renal 9.57% | UO-31 renal -19.2% | ACHN renal 4.85% | CAKI-1 renal -14.9% | A498 renal -44.2%
inactive: EKVX NSCLC 23.4% | TK-10 renal 15.1% | CCRF-CEM leukemia 19.1% | MOLT-4 leukemia 11.6%

CCc1cc2c(cc1N1CCC(N3CCOCC3)CC1)C(C)(C)c1[nH]c3cc(C#N)ccc3c1C2=O
active: SN12C renal -14.9% | UO-31 renal -67.2% | TK-10 renal -12.1% | ACHN renal -27.3% | CAKI-1 renal -46.7% | A498 renal -37.1%
inactive: EKVX NSCLC 15.9% | CCRF-CEM leukemia 22.4% | MOLT-4 leukemia 25.4%

COc1cc2ncnc(Nc3cccc(Cl)c3F)c2cc1OC(=O)N1CCN(C)C[C@H]1C
inactive: EKVX NSCLC 57.8% | SN12C renal 50.1% | UO-31 renal 41.6% | TK-10 renal 28.1% | ACHN renal 19.5% | CAKI-1 renal 43.2% | A498 renal 82.8% | CCRF-CEM leukemia 74.7% | MOLT-4 leukemia 67.7%

Nc1ncnc2c1c(-c1cccc(OCc3ccccc3)c1)cn2C1CC(CN2CCC2)C1 (stereo unspecified)
active: UO-31 renal -66.6% | CAKI-1 renal 7.5% | A498 renal -1.47% | CCRF-CEM leukemia 5.52% | MOLT-4 leukemia -14.5%
inactive: EKVX NSCLC 30.1% | SN12C renal 35.5% | TK-10 renal 28.4% | ACHN renal 18.7%

Cc1ccc(C(=O)Nc2ccc(CN3CCN(C)CC3)c(C(F)(F)F)c2)cc1C#Cc1cnc2cccnn12
active: EKVX NSCLC -84.4% | SN12C renal -92.8% | UO-31 renal -93.6% | TK-10 renal -98.7% | ACHN renal -100% | CAKI-1 renal -99.9% | A498 renal -96.8% | CCRF-CEM leukemia -29.5% | MOLT-4 leukemia -62.3%

C[C@H](NC(=O)c1c(N)nn2cccnc12)c1cc2cccc(C#Cc3cnn(C)c3)c2c(=O)n1-c1ccccc1
inactive: EKVX NSCLC 33.9% | SN12C renal 40.6% | UO-31 renal 10.6% | ACHN renal 20.7% | CAKI-1 renal 21.3% | CCRF-CEM leukemia 13.8%
active: TK-10 renal -9.96% | A498 renal -24.3% | MOLT-4 leukemia -4.98%

Cc1ccc(N)cc1CN1C(=O)c2ccccc2C1=O
inactive: EKVX NSCLC 105% | SN12C renal 103% | UO-31 renal 70.1% | TK-10 renal 88.3% | ACHN renal 106% | CAKI-1 renal 105% | A498 renal 96.5% | CCRF-CEM leukemia 92.4% | MOLT-4 leukemia 94.9%

C/C(=C(/c1ccc(Cl)cc1)c1ccc(OCCN2CCCCC2)cc1)c1ccccc1
inactive: EKVX NSCLC 70.7% | SN12C renal 77% | UO-31 renal 59.7% | TK-10 renal 94.1% | ACHN renal 103% | CAKI-1 renal 89.4% | A498 renal 80.3% | CCRF-CEM leukemia 60.6% | MOLT-4 leukemia 83.4%

COc1ccc(-c2cnc(-c3ccc(Cl)cc3)[nH]2)cc1OC
inactive: EKVX NSCLC 117% | SN12C renal 91.6% | UO-31 renal 95.4% | TK-10 renal 139% | ACHN renal 103% | CAKI-1 renal 121% | A498 renal 90.6% | MOLT-4 leukemia 106%
active: CCRF-CEM leukemia -55.7%

Cc1cc(Nc2ncnc3ccc(NC4=NC(C)(C)CO4)cc23)ccc1Oc1ccn2ncnc2c1
active: TK-10 renal 1.72% | A498 renal -16%
inactive: EKVX NSCLC 41.6% | SN12C renal 33.1% | UO-31 renal 14.9% | ACHN renal 21.1% | CAKI-1 renal 13.8% | CCRF-CEM leukemia 11.7% | MOLT-4 leukemia 16.7%

Nc1cc(C(F)(F)F)c(-c2cc(N3CCOCC3)nc(N3CCOCC3)n2)cn1
active: EKVX NSCLC -13.4% | SN12C renal -3.99% | UO-31 renal -34.4% | TK-10 renal -35.4% | ACHN renal -8.54% | CAKI-1 renal -25.1% | A498 renal -80.4% | CCRF-CEM leukemia 4.63% | MOLT-4 leukemia -11.9%

CC(=O)OC(C(=O)c1ccccc1)c1ccccc1 (stereo unspecified)
inactive: EKVX NSCLC 109% | SN12C renal 94.6% | UO-31 renal 75.6% | TK-10 renal 94.6% | ACHN renal 101% | CAKI-1 renal 91.7% | A498 renal 95.9% | CCRF-CEM leukemia 104% | MOLT-4 leukemia 102%

Nc1nc(Nc2ccccc2)c(C=Nc2ccccc2)c(=O)[nH]1
inactive: EKVX NSCLC 89.1% | SN12C renal 91% | UO-31 renal 61% | TK-10 renal 116% | ACHN renal 83.4% | CAKI-1 renal 68% | A498 renal 86.3% | CCRF-CEM leukemia 92.1% | MOLT-4 leukemia 81.2%

Cc1cc(NCC(=O)Nc2ccc(-c3nc4ccccc4s3)cc2)no1
inactive: EKVX NSCLC 108% | SN12C renal 102% | UO-31 renal 77% | TK-10 renal 92.1% | ACHN renal 111% | CAKI-1 renal 104% | A498 renal 89.7% | CCRF-CEM leukemia 53.7% | MOLT-4 leukemia 46.7%

CNc1ncc2cc(-c3cc(NC(=O)NCCC(C)(C)C)c(F)cc3C)c(C)nc2n1
active: UO-31 renal 3.87% | TK-10 renal -4.98% | ACHN renal 5.23% | CAKI-1 renal 4.36% | A498 renal -35.4%
inactive: EKVX NSCLC 29.4% | SN12C renal 18.6% | CCRF-CEM leukemia 63.1% | MOLT-4 leukemia 20.6%

COCc1c(-c2ccc(NC(=O)Nc3cc(C(F)(F)F)ccc3F)c(F)c2)c2c(N)ncnn2c1CN1CCOCC1
active: EKVX NSCLC -25.4% | SN12C renal -10.8% | UO-31 renal -20% | TK-10 renal -43% | ACHN renal -1.81% | CAKI-1 renal -11.4% | A498 renal -64.3% | CCRF-CEM leukemia 5.76% | MOLT-4 leukemia -5.86%

CCNC(=O)Nc1nc2ccc(Oc3ccnc(C(=O)NC)c3)cc2s1
inactive: EKVX NSCLC 85.9% | SN12C renal 91.9% | UO-31 renal 88.2% | TK-10 renal 86.5% | ACHN renal 96.4% | CAKI-1 renal 92.5% | A498 renal 69.9% | CCRF-CEM leukemia 62.8% | MOLT-4 leukemia 47.9%

CC(=O)Nc1cccc(-n2c(=O)n(C3CC3)c(=O)c3c(Nc4ccc(I)cc4F)n(C)c(=O)c(C)c32)c1
active: A498 renal -34.4%
inactive: EKVX NSCLC 46% | SN12C renal 49.7% | UO-31 renal 12% | TK-10 renal 21.8% | ACHN renal 42% | CAKI-1 renal 27.1% | CCRF-CEM leukemia 68.5% | MOLT-4 leukemia 65.5%

CCN(CCCOc1ccc2c(Nc3cc(CC(=O)Nc4cccc(F)c4)[nH]n3)ncnc2c1)CCOP(=O)(O)O
inactive: EKVX NSCLC 99.3% | SN12C renal 79% | UO-31 renal 69.3% | TK-10 renal 83.9% | ACHN renal 95.5% | CAKI-1 renal 58.1% | A498 renal 98.4% | CCRF-CEM leukemia 51.4% | MOLT-4 leukemia 46.5%

CCOC(=O)c1sc(NC(=O)COc2ccc(/C=C3\Cc4ccc(Cl)cc4C3=O)cc2)nc1C
inactive: EKVX NSCLC 111% | SN12C renal 102% | TK-10 renal 149% | ACHN renal 102% | CAKI-1 renal 96.1% | A498 renal 143% | CCRF-CEM leukemia 101% | MOLT-4 leukemia 60.6%
active: UO-31 renal -77.3%
